This note sets out measurements from ChEMBL document CHEMBL1961873, “Compounds: GSK PKIS; Assays: Nanosyn kinase panel” (2012).

Test [1] concerns the target Mitogen-activated protein kinase kinase kinase kinase 4 (Homo sapiens) (UniProt O95819). The settings on record: at 1 µM.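 Also: reported figure is an averaged inhibition value.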
Test [2] deals with Dual specificity mitogen-activated protein kinase kinase 1 (Homo sapiens) (UniProt Q02750). To be noted: at 0.1 µM.
For test [3] the target is unchanged. To be noted: at 1 µM.
Test [4] has as its target Misshapen-like kinase 1 (Homo sapiens) (UniProt Q8N4C8). The settings on record: at 0.1 µM.
Test [5] shares this target. The settings on record: at 1 µM.
The target of test [6] is T1, Serine/threonine-protein kinase 4 (Homo sapiens) (UniProt Q13043).
T1 sequence (whole entry): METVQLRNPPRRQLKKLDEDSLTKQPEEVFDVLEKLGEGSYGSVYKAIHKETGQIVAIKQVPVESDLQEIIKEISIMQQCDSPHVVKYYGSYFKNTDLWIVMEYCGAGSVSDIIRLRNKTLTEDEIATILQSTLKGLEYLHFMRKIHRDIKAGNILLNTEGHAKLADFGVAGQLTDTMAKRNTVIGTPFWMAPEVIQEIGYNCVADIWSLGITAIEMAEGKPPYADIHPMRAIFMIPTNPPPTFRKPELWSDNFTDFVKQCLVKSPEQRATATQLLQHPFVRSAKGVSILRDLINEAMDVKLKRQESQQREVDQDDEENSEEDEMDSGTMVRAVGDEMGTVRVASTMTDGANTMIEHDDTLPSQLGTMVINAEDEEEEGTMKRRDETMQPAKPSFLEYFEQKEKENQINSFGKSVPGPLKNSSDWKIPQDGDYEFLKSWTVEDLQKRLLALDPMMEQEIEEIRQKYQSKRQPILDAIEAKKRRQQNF
The settings on record: at 0.1 µM.

Test [7] deals with T1, Serine/threonine-protein kinase 4 (Homo sapiens). The settings on record: at 1 µM.
Test [8] has as its target T2, Serine/threonine-protein kinase 3 (Homo sapiens) (UniProt Q13188).
T2 sequence (whole entry): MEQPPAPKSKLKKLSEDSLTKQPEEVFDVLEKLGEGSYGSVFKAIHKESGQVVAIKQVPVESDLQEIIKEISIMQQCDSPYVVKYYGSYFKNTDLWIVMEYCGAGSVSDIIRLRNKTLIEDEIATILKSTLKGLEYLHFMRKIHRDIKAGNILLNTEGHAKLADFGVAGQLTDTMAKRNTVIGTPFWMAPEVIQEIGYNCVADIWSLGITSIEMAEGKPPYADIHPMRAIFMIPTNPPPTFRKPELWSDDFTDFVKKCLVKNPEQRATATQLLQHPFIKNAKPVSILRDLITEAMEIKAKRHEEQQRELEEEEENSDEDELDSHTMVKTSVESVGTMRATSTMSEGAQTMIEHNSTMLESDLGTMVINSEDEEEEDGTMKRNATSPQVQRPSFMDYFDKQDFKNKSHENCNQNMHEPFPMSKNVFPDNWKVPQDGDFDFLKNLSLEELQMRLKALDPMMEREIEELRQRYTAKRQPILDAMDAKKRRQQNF
The settings on record: at 0.1 µM.

Test [9] deals with T2, Serine/threonine-protein kinase 3 (Homo sapiens). The settings on record: at 1 µM.
For test [10], the target named is Serine/threonine-protein kinase 26 (Homo sapiens) (UniProt Q9P289). The settings on record: at 0.1 µM.
Test [11] shares this target. The settings on record: at 1 µM.
Test [12] addresses Serine/threonine-protein kinase PAK 1 (Homo sapiens) (UniProt Q13153). The settings on record: at 0.1 µM.
For test [13] the target is unchanged. To be noted: at 1 µM.
Test [14] deals with Serine/threonine-protein kinase PAK 2 (Homo sapiens) (UniProt Q13177). To be noted: at 0.1 µM.
Test [15] has the same target. To be noted: at 1 µM.
In test [16] the target is Serine/threonine-protein kinase PAK 3 (Homo sapiens) (UniProt O75914). To be noted: at 0.1 µM.
Test [17] has the same target. The settings on record: at 1 µM.
The target of test [18] is Serine/threonine-protein kinase PAK 5 (Homo sapiens) (UniProt Q9P286). The settings on record: at 1 µM.
Test [19] concerns the target Serine/threonine-protein kinase PAK 6 (Homo sapiens) (UniProt Q9NQU5). The settings on record: at 0.1 µM.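 Also: mean PAK6 inhibition reported from the GSK PKIS screen.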
Test [20] addresses Serine/threonine-protein kinase PAK 5 (Homo sapiens) (UniProt Q9P286). To be noted: at 0.1 µM.

Serine/threonine-protein kinase PAK 6 (Homo sapiens), sequence (Q9NQU5 whole entry, looked up): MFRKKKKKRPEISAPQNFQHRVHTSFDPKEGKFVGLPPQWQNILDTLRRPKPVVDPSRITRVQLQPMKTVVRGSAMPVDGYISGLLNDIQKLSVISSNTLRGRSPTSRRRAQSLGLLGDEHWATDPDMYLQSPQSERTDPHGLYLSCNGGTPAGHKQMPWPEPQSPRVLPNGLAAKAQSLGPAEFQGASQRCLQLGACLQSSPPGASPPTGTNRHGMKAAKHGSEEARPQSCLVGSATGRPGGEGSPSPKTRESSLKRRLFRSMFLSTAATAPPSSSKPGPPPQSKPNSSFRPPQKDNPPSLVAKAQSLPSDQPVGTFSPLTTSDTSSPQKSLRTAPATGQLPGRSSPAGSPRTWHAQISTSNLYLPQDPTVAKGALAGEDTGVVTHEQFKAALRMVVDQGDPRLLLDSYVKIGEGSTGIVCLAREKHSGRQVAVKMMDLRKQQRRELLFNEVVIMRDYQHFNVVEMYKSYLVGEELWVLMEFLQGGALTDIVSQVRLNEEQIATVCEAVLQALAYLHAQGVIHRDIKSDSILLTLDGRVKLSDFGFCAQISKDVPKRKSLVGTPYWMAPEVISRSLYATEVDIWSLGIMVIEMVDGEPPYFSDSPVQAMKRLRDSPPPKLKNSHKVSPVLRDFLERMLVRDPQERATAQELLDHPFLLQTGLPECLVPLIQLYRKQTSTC
Serine/threonine-protein kinase PAK 2 (Homo sapiens), sequence (Q13177 whole entry): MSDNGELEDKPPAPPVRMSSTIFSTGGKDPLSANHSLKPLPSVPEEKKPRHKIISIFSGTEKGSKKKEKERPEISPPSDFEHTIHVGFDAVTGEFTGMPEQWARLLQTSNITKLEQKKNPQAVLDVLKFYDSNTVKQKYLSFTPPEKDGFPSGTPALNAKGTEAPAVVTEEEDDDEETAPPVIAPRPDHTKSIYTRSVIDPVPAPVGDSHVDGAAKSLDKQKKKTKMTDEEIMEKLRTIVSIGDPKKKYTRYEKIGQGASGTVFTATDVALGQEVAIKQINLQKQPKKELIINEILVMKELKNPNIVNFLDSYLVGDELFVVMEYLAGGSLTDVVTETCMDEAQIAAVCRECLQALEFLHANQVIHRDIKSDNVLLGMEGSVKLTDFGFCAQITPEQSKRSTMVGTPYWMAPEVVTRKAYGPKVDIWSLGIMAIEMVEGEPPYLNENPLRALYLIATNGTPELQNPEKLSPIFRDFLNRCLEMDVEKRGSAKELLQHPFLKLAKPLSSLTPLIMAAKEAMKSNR
Misshapen-like kinase 1 (Homo sapiens), sequence (Q8N4C8 whole entry, looked up): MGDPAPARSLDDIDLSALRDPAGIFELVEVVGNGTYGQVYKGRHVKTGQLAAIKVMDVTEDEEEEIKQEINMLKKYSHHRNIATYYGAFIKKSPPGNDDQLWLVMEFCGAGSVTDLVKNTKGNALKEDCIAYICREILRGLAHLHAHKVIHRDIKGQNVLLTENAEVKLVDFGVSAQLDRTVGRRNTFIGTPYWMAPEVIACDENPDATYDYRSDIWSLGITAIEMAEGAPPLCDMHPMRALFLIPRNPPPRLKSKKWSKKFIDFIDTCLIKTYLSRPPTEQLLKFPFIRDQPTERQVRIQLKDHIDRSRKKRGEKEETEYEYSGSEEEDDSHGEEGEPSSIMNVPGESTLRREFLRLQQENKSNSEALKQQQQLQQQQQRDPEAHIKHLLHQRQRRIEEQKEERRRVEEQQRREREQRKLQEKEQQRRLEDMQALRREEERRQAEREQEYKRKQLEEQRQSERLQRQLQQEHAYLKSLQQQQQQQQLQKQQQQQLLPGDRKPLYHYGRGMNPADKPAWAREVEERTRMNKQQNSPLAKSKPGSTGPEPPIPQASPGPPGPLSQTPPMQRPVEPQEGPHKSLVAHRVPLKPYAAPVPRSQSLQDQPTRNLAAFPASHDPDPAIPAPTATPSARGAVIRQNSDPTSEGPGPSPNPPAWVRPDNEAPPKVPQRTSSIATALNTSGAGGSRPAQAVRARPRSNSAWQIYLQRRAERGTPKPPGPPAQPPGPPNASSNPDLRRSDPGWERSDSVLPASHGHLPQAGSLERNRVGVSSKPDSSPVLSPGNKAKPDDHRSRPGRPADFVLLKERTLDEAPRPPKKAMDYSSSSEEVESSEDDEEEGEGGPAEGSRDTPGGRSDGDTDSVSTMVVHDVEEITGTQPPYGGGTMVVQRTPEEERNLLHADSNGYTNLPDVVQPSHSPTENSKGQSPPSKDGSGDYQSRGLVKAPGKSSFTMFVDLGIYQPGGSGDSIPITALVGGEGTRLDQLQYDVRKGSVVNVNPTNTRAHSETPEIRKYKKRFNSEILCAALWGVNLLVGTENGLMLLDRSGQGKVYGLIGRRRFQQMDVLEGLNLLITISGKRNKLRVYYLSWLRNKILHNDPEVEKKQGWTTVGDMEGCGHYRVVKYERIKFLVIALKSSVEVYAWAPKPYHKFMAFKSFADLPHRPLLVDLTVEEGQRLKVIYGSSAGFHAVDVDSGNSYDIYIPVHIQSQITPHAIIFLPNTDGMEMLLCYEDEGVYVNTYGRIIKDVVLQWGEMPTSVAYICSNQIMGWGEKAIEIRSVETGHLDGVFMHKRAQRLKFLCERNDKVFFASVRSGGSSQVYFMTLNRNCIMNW
Serine/threonine-protein kinase PAK 3 (Homo sapiens), sequence (O75914 whole entry, looked up): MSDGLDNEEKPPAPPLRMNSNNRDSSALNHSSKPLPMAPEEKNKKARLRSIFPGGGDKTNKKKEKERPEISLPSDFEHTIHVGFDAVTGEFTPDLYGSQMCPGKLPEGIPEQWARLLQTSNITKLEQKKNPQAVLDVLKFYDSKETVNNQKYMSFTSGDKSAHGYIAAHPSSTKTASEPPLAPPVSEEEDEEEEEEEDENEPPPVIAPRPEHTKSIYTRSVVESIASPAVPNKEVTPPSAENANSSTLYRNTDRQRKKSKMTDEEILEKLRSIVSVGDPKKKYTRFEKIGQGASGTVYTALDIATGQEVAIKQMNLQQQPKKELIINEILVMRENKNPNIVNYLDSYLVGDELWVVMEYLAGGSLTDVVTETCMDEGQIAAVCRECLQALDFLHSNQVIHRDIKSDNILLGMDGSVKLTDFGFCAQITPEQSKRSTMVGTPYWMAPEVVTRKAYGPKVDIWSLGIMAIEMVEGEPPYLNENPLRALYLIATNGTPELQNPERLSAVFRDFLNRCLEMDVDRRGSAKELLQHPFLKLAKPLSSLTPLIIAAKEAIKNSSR
Serine/threonine-protein kinase PAK 1 (Homo sapiens), sequence (Q13153 whole entry): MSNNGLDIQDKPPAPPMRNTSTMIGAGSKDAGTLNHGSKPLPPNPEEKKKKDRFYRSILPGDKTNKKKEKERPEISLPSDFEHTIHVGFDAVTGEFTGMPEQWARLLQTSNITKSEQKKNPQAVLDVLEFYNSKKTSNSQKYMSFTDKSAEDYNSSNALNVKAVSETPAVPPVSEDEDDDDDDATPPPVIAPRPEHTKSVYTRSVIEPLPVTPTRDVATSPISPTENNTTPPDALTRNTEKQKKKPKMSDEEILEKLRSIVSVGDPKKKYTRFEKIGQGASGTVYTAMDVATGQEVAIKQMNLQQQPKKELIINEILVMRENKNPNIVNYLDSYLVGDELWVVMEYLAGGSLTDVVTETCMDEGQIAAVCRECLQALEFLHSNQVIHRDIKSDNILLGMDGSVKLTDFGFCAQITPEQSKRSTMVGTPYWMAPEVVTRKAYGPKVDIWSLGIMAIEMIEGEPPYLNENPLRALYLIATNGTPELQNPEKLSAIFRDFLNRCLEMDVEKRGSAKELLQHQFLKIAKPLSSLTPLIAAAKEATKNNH
Serine/threonine-protein kinase PAK 5 (Homo sapiens), sequence (Q9P286 whole entry, looked up): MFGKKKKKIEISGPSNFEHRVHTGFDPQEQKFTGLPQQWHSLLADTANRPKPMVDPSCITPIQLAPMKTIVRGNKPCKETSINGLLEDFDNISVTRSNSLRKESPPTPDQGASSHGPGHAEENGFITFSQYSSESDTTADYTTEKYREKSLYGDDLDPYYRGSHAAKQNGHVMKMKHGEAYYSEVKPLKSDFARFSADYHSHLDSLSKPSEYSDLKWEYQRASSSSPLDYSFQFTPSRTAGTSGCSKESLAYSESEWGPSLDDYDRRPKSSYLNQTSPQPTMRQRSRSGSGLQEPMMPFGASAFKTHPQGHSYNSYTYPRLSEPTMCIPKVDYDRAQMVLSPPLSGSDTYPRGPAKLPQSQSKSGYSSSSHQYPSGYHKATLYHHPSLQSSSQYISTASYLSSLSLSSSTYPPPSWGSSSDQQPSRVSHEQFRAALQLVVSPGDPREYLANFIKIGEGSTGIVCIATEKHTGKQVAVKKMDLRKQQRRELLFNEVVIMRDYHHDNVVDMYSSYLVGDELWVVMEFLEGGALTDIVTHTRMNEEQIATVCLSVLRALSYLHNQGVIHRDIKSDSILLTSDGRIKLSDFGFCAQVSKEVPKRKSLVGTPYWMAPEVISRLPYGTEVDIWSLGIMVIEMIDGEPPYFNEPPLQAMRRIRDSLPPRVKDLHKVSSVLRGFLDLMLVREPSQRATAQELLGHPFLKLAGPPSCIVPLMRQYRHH
Serine/threonine-protein kinase 26 (Homo sapiens), sequence (Q9P289 2-416 limits assumed): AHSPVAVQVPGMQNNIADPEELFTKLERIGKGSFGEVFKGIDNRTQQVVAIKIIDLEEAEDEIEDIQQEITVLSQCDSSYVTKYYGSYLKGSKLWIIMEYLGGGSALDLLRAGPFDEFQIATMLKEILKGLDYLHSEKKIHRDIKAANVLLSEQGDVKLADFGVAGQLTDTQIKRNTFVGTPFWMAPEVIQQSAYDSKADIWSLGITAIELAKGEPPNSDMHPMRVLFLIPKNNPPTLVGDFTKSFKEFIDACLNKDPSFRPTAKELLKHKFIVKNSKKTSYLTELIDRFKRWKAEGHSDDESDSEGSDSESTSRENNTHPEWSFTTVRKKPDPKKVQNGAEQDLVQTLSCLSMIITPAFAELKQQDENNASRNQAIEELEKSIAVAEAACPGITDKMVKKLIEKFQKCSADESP

As usually defined, the inhibition is the change of the read-out against control, counted positive when it falls. On to `O=C1Nc2ccccc2/C1=C/Nc1ccc(-n2cncn2)cc1`, for which the inhibition stood at 65.8% in test [1]; 6.13% in test [2]; 6.15% in [3]; 15.3% in [4]; 56.5% in [5]; 14.9% in test [6]. For the same compound, the inhibition in test [7] is 54.4%; in test [8], 9.7%; in test [9] it was 35.7%; in test [10], -0.63%; in test [11], 5.15%; in test [12] it was 6.65%. Besides, the inhibition in [13] was 8.31%; in test [14], 1.82%; in test [15], 2.17%; in test [16], 5.31%; in test [17], 5.49%; in test [18], -2.52%. Moreover, the inhibition in test [19] was -0.09%.
`CS(=O)(=O)CCNCc1cc(-c2cc3c(Nc4ccc(OCc5cccc(F)c5)c(Cl)c4)ncnc3s2)cs1`: the inhibition stood at 10.3% in test [1]; 4.54% in test [2]; 5.74% in test [3]; 6.33% in [4]; 8.36% in test [5]; 4.99% in [6]. The inhibition is 6.28% in test [7]; 6.59% in test [8]; 6.16% in test [9]; -2.65% in test [10]; -1.71% in test [11]; 10.9% in test [12]. For the same compound, the inhibition in [13] was 9.09%; in [14], 2.13%; in test [15], 3.83%; in test [16], 4.86%; in test [17], 7.41%; in test [20] it was 5.61%. In addition, the inhibition in test [18] was 3.34%; in test [19] it was -6.6%.
`NC(=O)c1cc(-c2ccc(F)cc2)cc(-c2ccncc2)c1N`: the inhibition was 9.21% in test [1]; 5.61% in test [2]; 3.83% in test [3]; 4.49% in [4]; 10% in test [5]; 3.76% in test [6]. Moreover, the inhibition in [7] is 5.59%; in test [8], 4.31%; in [9] it was 5.48%; in test [10], -2.72%; in test [11] it was -1.28%; in test [12], 5.31%. Further, the inhibition was 6.13% in test [13]; 0.6% in [14]; 1.36% in test [15]; 4.12% in test [16]; 4.25% in test [17]; -1.26% in test [20]. The results for the inhibition in [18] and in [19] were 1.21% and -6.76%, respectively.
With `O=C(Nc1n[nH]c2nc(-c3ccc(O)cc3)c(Br)cc12)C1CC1`, the inhibition in [1] stood at 75.2%; in [2], 7.68%; in test [3], 8.1%; in test [4] it was 26.4%; in [5], 67.7%; in test [6], 5.36%. Moreover, the inhibition in test [7] was 10.2%; in test [8] it was 6.31%; in test [9], 10.6%; in [10], 4.96%; in [11], 35%; in test [12], 7.71%. In addition, the inhibition is 8.21% in [13]; 2.36% in test [14]; 3.87% in test [15]; 6.07% in [17]; 1.12% in test [20]; 8.52% in [18]. For the same compound, the inhibition in [19] was -0.4%.
In the case of `N#Cc1ccc(Oc2nccc(-c3c(-c4ccc(F)cc4)ncn3C3CCNCC3)n2)cc1`, the inhibition in test [1] was determined as 5.64%; in test [2], 4.35%; in [3], 3.84%; in [4], 6.9%; in [5], 7.67%; in test [6], 3.35%. Besides, the inhibition in test [7] is 4.07%; in test [8] it was 5.75%; in [9], 4.78%; in test [10], -1.67%; in test [11] it was -2.91%; in test [12] it was 7.47%. The inhibition came out at 7.87% in [13]; 1.65% in [14]; 2.68% in test [15]; 4.55% in [16]; 4.04% in [17]; 2.41% in test [20]. Moreover, the inhibition in test [18] is 0.4%; in test [19] it was -4.78%.
As for `COc1cccc(-n2cnc3c(N/N=C/c4ccncc4)ncnc32)c1`, the inhibition in [1] was 16.9%; in test [2], -0.13%; in test [3] it was -0.71%; in [4], 2.27%; in test [5], 16.9%; in [6], 3.6%. Besides, the inhibition in test [7] is 7.14%; in test [8], 4.46%; in test [9] it was 7.42%; in test [10], 0.98%; in test [11], -2.88%; in test [12] it was 2.37%. Also, the inhibition in [13] was 1.58%; in test [14], -1.03%; in [15] it was -0.99%; in test [16], -1.14%; in test [17], 0.31%; in [20] it was 6.09%. Also, the inhibition in [18] was determined as 10.8%; in test [19], 5.99%.
With `FC(F)(F)c1cccc(Nc2nccc(-c3cnn4nc(-c5ccccc5)ccc34)n2)c1`, the inhibition in [1] turned out to be 3.3%; in test [2], 2.8%; in test [3] it was 3.14%; in [4] it was 3.38%; in [5], 3.06%; in [6], 1.12%. The inhibition in test [7] is 3.6%; in test [8], 3.94%; in [9], 3.81%; in test [10], 0.42%; in test [11] it was -3.24%; in test [12] it was 6.28%. Also, the inhibition was 3.48% in test [13]; 0.33% in test [14]; 0.77% in [15]; 2.74% in [16]; 2.27% in test [17]; -0.43% in [20]. The inhibition in test [18] was -0.64%; in test [19] it was -2.37%.
